# Laboratory results reported in PubChem BioAssay (NCI).
# This is part of a sample that, as a whole, favours compounds with a hit. Of some 79,000 tested, about 15% had one in any assay. Unmarked numbers belong to inactive results. Activity calls are given as the source filed them. Cut-off read from the data, not from the text of the source: active = growth inhibition above about 70%; inactive = the rest.
# Assays:
# [1] = NCI Yeast Anticancer Drug Screen. Data for the rad52 strain (AID 147);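 note: 0% = growth of vehicle-treated control cultures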; details: S. cerevisiae rad52 mutant growth inhibition, hits give high values
# How it was run: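 Vehicle-treated cultures served as the reference for growth inhibition of compound-exposed yeast bearing a DNA repair mutation.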
# [2] = NCI Yeast Anticancer Drug Screen. Data for the wt1 strain (AID 149);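 note: 0% = growth of vehicle-treated wt1 cultures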; details: S. cerevisiae wt1 strain (SPY 50644) growth inhibition, hits give high values
# How it was run: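 Growth inhibition read against vehicle controls after compound exposure of the wt1 yeast strain.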
# [3] = NCI Yeast Anticancer Drug Screen. Data for the rad50EPP+ strain (AID 151);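 note: 0% = growth of vehicle-treated control cultures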; details: S. cerevisiae rad50 mutant strain, hits give high values
# How it was run: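 In this screen, rad50EPP+ yeast were exposed to compounds. Growth inhibition was scored against vehicle-treated controls.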
# [4] = NCI Yeast Anticancer Drug Screen. Data for the mgt1 strain (AID 153); details: S. cerevisiae mgt1 mutant growth inhibition, hits give high values
# How it was run: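 mgt1 strain exposed; growth vs vehicle control recorded as inhibition.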
# [5] = NCI Yeast Anticancer Drug Screen. Data for the rad50 strain (AID 155);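 note: 0% = growth of vehicle-only cultures of the same strain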; details: S. cerevisiae rad50 strain growth inhibition, hits give high values
# How it was run: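 Readout: growth inhibition relative to vehicle-treated cultures. Compound exposure was carried out in a genetically defined yeast strain deficient in DNA damage repair.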
# [6] = NCI Yeast Anticancer Drug Screen. Data for the mec2-1 strain (AID 157); details: S. cerevisiae mec2-1 strain, hits give high values
# How it was run: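 Vehicle-treated cultures served as reference for growth inhibition of compound-exposed mec2-1 yeast.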
# [7] = NCI Yeast Anticancer Drug Screen. Data for the rad14 strain (AID 159);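 note: 0% = growth of vehicle-treated control cultures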; details: S. cerevisiae rad14 strain growth inhibition, hits give high values
# How it was run: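 Growth inhibition vs vehicle controls; genetically altered yeast strain (DNA damage repair defect) treated with test compounds.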
# [8] = NCI Yeast Anticancer Drug Screen. Data for the sgs1 mgt1 strain (AID 161);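 note: 0% = growth of cultures given vehicle only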; details: S. cerevisiae sgs1 mgt1 strain, hits give high values
# How it was run: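 Test agents were incubated with a DNA-repair-mutant yeast strain. Growth was then read and compared against vehicle-treated controls.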
# [9] = NCI Yeast Anticancer Drug Screen. Data for the CLN2oe strain (AID 163);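 note: 0% = growth of vehicle-only control cultures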; details: S. cerevisiae CLN2oe strain, hits give high values
# How it was run: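 Inhibition relative to vehicle-treated yeast is reported. Cells: strain with genetic alteration in cell-cycle control, grown with compound.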
# [10] = NCI Yeast Anticancer Drug Screen. Data for the cln2 rad14 strain (AID 165);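 note: 0% = growth equal to vehicle treated cultures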; details: S. cerevisiae cln2 rad14 strain, hits give high values
# How it was run: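 Each compound was tested on cln2 rad14 yeast. Inhibition of growth was calculated against vehicle-exposed controls.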
# [11] = NCI Yeast Anticancer Drug Screen. Data for the bub3 strain (AID 167); details: S. cerevisiae bub3 mutant strain, hits give high values
# How it was run: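 Readout: yeast growth inhibition, expressed relative to vehicle-only wells. The test organism is a mutant strain from a panel with lesions in DNA repair or checkpoint genes.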
# [12] = NCI Yeast Anticancer Drug Screen. Data for the wt2 strain (AID 169);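 note: 0% = growth of vehicle-treated yeast cultures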; details: S. cerevisiae wt2 strain growth inhibition, hits give high values
# How it was run: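 Inhibition of yeast growth was determined after compound treatment, normalised to controls receiving only vehicle.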
# [13] = NCI Yeast Anticancer Drug Screen. Data for the mlh1 strain (AID 171);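 note: 0% = growth of vehicle-treated control cultures of the same strain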; details: S. cerevisiae mlh1 strain growth inhibition, hits give high values
# How it was run: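 Vehicle-normalised growth inhibition of a repair- or checkpoint-altered yeast strain following compound treatment.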
# [14] = NCI Yeast Anticancer Drug Screen. Data for the sgs1 strain (AID 173);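 note: 0% = growth of vehicle-only control cultures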; details: S. cerevisiae sgs1 mutant, hits give high values
# How it was run: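 Screen format: yeast with repair or checkpoint alterations, compound exposure, growth read relative to vehicle.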
# [15] = NCI Yeast Anticancer Drug Screen. Data for the mlh1 rad18 strain (AID 175); details: S. cerevisiae mlh1 rad18 strain growth inhibition, hits give high values
# How it was run: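 Vehicle-treated cultures served as the reference for growth inhibition in a yeast strain carrying DNA damage repair alterations exposed to each compound.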
# [16] = NCI Yeast Anticancer Drug Screen. Data for the rad18 strain (AID 177); details: S. cerevisiae rad18 mutant growth inhibition, hits give high values
# How it was run: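 Test articles were incubated with altered yeast defective in DNA damage repair. Results are given as inhibition of growth versus vehicle.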
# [17] = at 5.0 µM (retest, dose inferred, filed as 0.5)
# [18] = at 50.0 µM (retest, dose inferred, filed as 5.0)
compound,measurement,setting,value
N=C1N=Nc2nc(C3(c4nc5n(c4O)C(=N)N=N5)Cc4ccccc4C3=O)c(O)n21 (stereo unspecified),growth inhibition,[1]; at 1.2 µM,-1%
same,growth inhibition,[1]; at 3.7 µM,1%
same,growth inhibition,[1]; at 11.0 µM,5%
same,growth inhibition,[1]; at 33.0 µM,18%
same,growth inhibition,[1]; at 100.0 µM,69%
same,growth inhibition,[2]; at 1.2 µM,3%
same,growth inhibition,[2]; at 3.7 µM,7%
same,growth inhibition,[2]; at 11.0 µM,11%
same,growth inhibition,[2]; at 33.0 µM,23%
same,growth inhibition,[2]; at 100.0 µM,67%
same,growth inhibition,[3]; at 1.2 µM,-2%
same,growth inhibition,[3]; at 3.7 µM,0%
same,growth inhibition,[3]; at 11.0 µM,-1%
same,growth inhibition,[3]; at 33.0 µM,-1%
same,growth inhibition,[3]; at 100.0 µM,3%
same,growth inhibition,[4]; at 1.2 µM,5%
same,growth inhibition,[4]; at 3.7 µM,7%
same,growth inhibition,[4]; at 11.0 µM,22%
same,growth inhibition,[4]; at 33.0 µM,90% (active)
same,growth inhibition,[4]; at 100.0 µM,99% (active)
same,growth inhibition,[5]; at 1.2 µM,-9%
same,growth inhibition,[5]; at 3.7 µM,34%
same,growth inhibition,[5]; [17],4%
same,growth inhibition,[5]; at 11.0 µM,-3%
same,growth inhibition,[5]; at 33.0 µM,66%
same,growth inhibition,[5]; [18],38%
same,growth inhibition,[5]; at 50.0 µM,82.2% (active)
same,growth inhibition,[5]; at 100.0 µM,94% (active)
same,growth inhibition,[6]; at 1.2 µM,2%
same,growth inhibition,[6]; at 3.7 µM,4%
same,growth inhibition,[6]; [17],4%
same,growth inhibition,[6]; at 11.0 µM,12%
same,growth inhibition,[6]; at 33.0 µM,30%
same,growth inhibition,[6]; [18],28%
same,growth inhibition,[6]; at 50.0 µM,59.1%
same,growth inhibition,[6]; at 100.0 µM,87% (active)
same,growth inhibition,[7]; at 1.2 µM,7%
same,growth inhibition,[7]; at 3.7 µM,21%
same,growth inhibition,[7]; at 11.0 µM,48%
same,growth inhibition,[7]; at 33.0 µM,94% (active)
same,growth inhibition,[7]; at 100.0 µM,99% (active)
same,growth inhibition,[8]; [17],7%
same,growth inhibition,[8]; [18],70% (active)
same,growth inhibition,[8]; at 50.0 µM,67%
same,growth inhibition,[9]; at 1.2 µM,1%
same,growth inhibition,[9]; at 3.7 µM,8%
same,growth inhibition,[9]; at 11.0 µM,15%
same,growth inhibition,[9]; at 33.0 µM,9%
same,growth inhibition,[9]; at 100.0 µM,8%
same,growth inhibition,[10]; [17],13%
same,growth inhibition,[10]; [18],10%
same,growth inhibition,[10]; at 50.0 µM,23.2%
same,growth inhibition,[11]; at 1.2 µM,4%
same,growth inhibition,[11]; at 3.7 µM,6%
same,growth inhibition,[11]; [17],0%
same,growth inhibition,[11]; at 11.0 µM,9%
same,growth inhibition,[11]; at 33.0 µM,45%
same,growth inhibition,[11]; [18],42%
same,growth inhibition,[11]; at 50.0 µM,85.5% (active)
same,growth inhibition,[11]; at 100.0 µM,86% (active)
same,growth inhibition,[12]; at 1.2 µM,4%
same,growth inhibition,[12]; at 3.7 µM,16%
same,growth inhibition,[12]; at 11.0 µM,11%
same,growth inhibition,[12]; at 33.0 µM,32%
same,growth inhibition,[12]; at 100.0 µM,89% (active)
same,growth inhibition,[13]; at 1.2 µM,1%
same,growth inhibition,[13]; at 3.7 µM,5%
same,growth inhibition,[13]; at 11.0 µM,14%
same,growth inhibition,[13]; at 33.0 µM,68%
same,growth inhibition,[13]; at 100.0 µM,95% (active)
same,growth inhibition,[14]; at 1.2 µM,4%
same,growth inhibition,[14]; at 3.7 µM,10%
same,growth inhibition,[14]; at 11.0 µM,21%
same,growth inhibition,[14]; at 33.0 µM,74% (active)
same,growth inhibition,[14]; at 100.0 µM,95% (active)
same,growth inhibition,[15]; [17],-63%
same,growth inhibition,[15]; [18],57%
same,growth inhibition,[15]; at 50.0 µM,92.7% (active)
same,growth inhibition,[16]; at 1.2 µM,3%
same,growth inhibition,[16]; at 3.7 µM,11%
same,growth inhibition,[16]; at 11.0 µM,23%
same,growth inhibition,[16]; at 33.0 µM,75% (active)
same,growth inhibition,[16]; at 100.0 µM,96% (active)
Nc1nc2ccc(NCc3ccc(C(=O)NC(CCC(=O)O)C(=O)O)cc3)cc2c(=O)[nH]1 (stereo unspecified),growth inhibition,[1]; at 1.2 µM,-15%
same,growth inhibition,[1]; at 3.7 µM,-35%
same,growth inhibition,[1]; at 11.0 µM,-21%
same,growth inhibition,[1]; at 33.0 µM,32%
same,growth inhibition,[1]; at 100.0 µM,74% (active)
same,growth inhibition,[2]; at 1.2 µM,-6%
same,growth inhibition,[2]; at 3.7 µM,-17%
same,growth inhibition,[2]; at 11.0 µM,-19%
same,growth inhibition,[2]; at 33.0 µM,3%
same,growth inhibition,[2]; at 100.0 µM,55%
same,growth inhibition,[3]; at 1.2 µM,7%
same,growth inhibition,[3]; at 3.7 µM,-24%
same,growth inhibition,[3]; at 11.0 µM,-9%
same,growth inhibition,[3]; at 33.0 µM,-18%
same,growth inhibition,[3]; at 100.0 µM,5%
same,growth inhibition,[4]; at 1.2 µM,-14%
same,growth inhibition,[4]; at 3.7 µM,-14%
same,growth inhibition,[4]; at 11.0 µM,-24%
same,growth inhibition,[4]; at 33.0 µM,0%
same,growth inhibition,[4]; at 100.0 µM,26%
same,growth inhibition,[5]; at 1.2 µM,7%
same,growth inhibition,[5]; at 3.7 µM,-19%
same,growth inhibition,[5]; [17],3%
same,growth inhibition,[5]; at 11.0 µM,9%
same,growth inhibition,[5]; at 33.0 µM,23%
same,growth inhibition,[5]; [18],18%
same,growth inhibition,[5]; at 50.0 µM,22.1%
same,growth inhibition,[5]; at 100.0 µM,77% (active)
same,growth inhibition,[6]; at 1.2 µM,-4%
same,growth inhibition,[6]; at 3.7 µM,1%
same,growth inhibition,[6]; [17],-3%
same,growth inhibition,[6]; at 11.0 µM,8%
same,growth inhibition,[6]; at 33.0 µM,92% (active)
same,growth inhibition,[6]; [18],81% (active)
same,growth inhibition,[6]; at 50.0 µM,75.3% (active)
same,growth inhibition,[6]; at 100.0 µM,97% (active)
same,growth inhibition,[7]; at 1.2 µM,-20%
same,growth inhibition,[7]; at 3.7 µM,-19%
same,growth inhibition,[7]; at 11.0 µM,-31%
same,growth inhibition,[7]; at 33.0 µM,-5%
same,growth inhibition,[7]; at 100.0 µM,55%
same,growth inhibition,[8]; [17],21%
same,growth inhibition,[8]; [18],18%
same,growth inhibition,[8]; at 50.0 µM,25%
same,growth inhibition,[9]; at 1.2 µM,10%
same,growth inhibition,[9]; at 3.7 µM,7%
same,growth inhibition,[9]; at 11.0 µM,-5%
same,growth inhibition,[9]; at 33.0 µM,2%
same,growth inhibition,[9]; at 100.0 µM,6%
same,growth inhibition,[10]; [17],25%
same,growth inhibition,[10]; [18],25%
same,growth inhibition,[10]; at 50.0 µM,8.85%
same,growth inhibition,[11]; at 1.2 µM,-7%
same,growth inhibition,[11]; at 3.7 µM,6%
same,growth inhibition,[11]; [17],12%
same,growth inhibition,[11]; at 11.0 µM,-4%
same,growth inhibition,[11]; at 33.0 µM,6%
same,growth inhibition,[11]; [18],-24%
same,growth inhibition,[11]; at 50.0 µM,30.9%
same,growth inhibition,[11]; at 100.0 µM,76% (active)
same,growth inhibition,[12]; at 1.2 µM,-24%
same,growth inhibition,[12]; at 3.7 µM,-23%
same,growth inhibition,[12]; at 11.0 µM,-22%
same,growth inhibition,[12]; at 33.0 µM,-26%
same,growth inhibition,[12]; at 100.0 µM,-17%
same,growth inhibition,[13]; at 1.2 µM,-5%
same,growth inhibition,[13]; at 3.7 µM,2%
same,growth inhibition,[13]; at 11.0 µM,0%
same,growth inhibition,[13]; at 33.0 µM,11%
same,growth inhibition,[13]; at 100.0 µM,39%
same,growth inhibition,[14]; at 1.2 µM,-3%
same,growth inhibition,[14]; at 3.7 µM,9%
same,growth inhibition,[14]; at 11.0 µM,6%
same,growth inhibition,[14]; at 33.0 µM,6%
same,growth inhibition,[14]; at 100.0 µM,51%
same,growth inhibition,[15]; [17],6%
same,growth inhibition,[15]; [18],2%
same,growth inhibition,[15]; at 50.0 µM,59.4%
same,growth inhibition,[16]; at 1.2 µM,-11%
same,growth inhibition,[16]; at 3.7 µM,1%
same,growth inhibition,[16]; at 11.0 µM,-12%
same,growth inhibition,[16]; at 33.0 µM,5%
same,growth inhibition,[16]; at 100.0 µM,63%
